LDHA inh = LDHA (human) enzyme inhibition; purified LDHA, NADH/diaphorase-resazurin fluorescence; stronger effect = lower value; activity change, % (values are at about 110 or 230 µM); hit rate 0.15% among 480,000; AID 1347041; in the data active means activity change below about -30%; inconclusive means mostly about -25% to -30%;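 further: plate controls were DMSO wells for no effect and wells without enzyme for full effect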
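Human LDH5 (2 nM) was incubated with 0.06 mM NADH and 0.2 mM pyruvate for 5 min at room temperature in Tris pH 7.4. Remaining NADH was coupled through diaphorase/resazurin, and resorufin fluorescence was read at 0 and 20 min.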
DT40 TDP1 no CPT = qHTS for Inhibitors of human tyrosyl-DNA phosphodiesterase 1 (TDP1): qHTS in cells in absence of CPT; hit rate 15% among 420,000; DT40 Tdp1-/- hTDP1 cells, no CPT, ATP luminescence, 48 h; Potency, µM (series often up to 46.2 µM), for the others: at the top dose activity change, negative = growth inhibition, usual class: inhibitors; further: potency means the concentration at half of the fitted maximal effect; nearly all actives have a fitted effect of over 55% in size
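Growth kinetics read by CellTiter-Glo luminescence after ≥48 hr at 37 °C. Cells: DT40 Tdp1-/- stably carrying human TDP1, 400 per well, compound exposure in the absence of CPT (DMSO vehicle).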
RORgamma inh = inhibitors of mouse ROR gamma transcriptional activity; hit rate 5.4% among 310,000; Potency, µM (doses to about 53.6 µM), without a hit: at the highest dose activity change, negative = inhibition, most hits filed as inhibitors; Drosophila S2 Gal4-RORgamma UAS-luciferase reporter, 20 h; P51450; further: potency means the concentration at half of the fitted maximal effect; nearly all actives have a fitted effect of over 60% in size
Target sequence (P51450 whole entry, looked up, the tested form may be a part): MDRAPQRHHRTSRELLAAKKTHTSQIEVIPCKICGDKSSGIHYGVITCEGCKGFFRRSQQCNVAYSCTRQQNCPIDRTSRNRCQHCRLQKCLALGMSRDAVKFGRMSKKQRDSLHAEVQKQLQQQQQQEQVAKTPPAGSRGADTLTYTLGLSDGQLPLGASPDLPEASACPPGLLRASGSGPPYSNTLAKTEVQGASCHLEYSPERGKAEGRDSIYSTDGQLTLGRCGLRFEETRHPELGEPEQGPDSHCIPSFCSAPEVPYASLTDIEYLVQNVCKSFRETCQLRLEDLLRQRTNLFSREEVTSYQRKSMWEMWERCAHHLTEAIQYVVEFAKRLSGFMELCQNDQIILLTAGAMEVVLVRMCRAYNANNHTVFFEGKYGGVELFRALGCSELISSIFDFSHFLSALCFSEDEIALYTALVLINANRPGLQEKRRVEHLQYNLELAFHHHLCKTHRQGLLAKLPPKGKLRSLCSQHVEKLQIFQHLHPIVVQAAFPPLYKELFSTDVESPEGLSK
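Using a luciferase readout, inhibitors were identified by reduced reporter activity in Drosophila cells coexpressing a copper-inducible Gal4–ROR gamma fusion and UAS-driven Photinus luciferase, incubated 20 hr after 700 uM copper sulfate.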
TDP1 cell CPT = growth inhibition of DT40 Tdp1-/-;hTDP1 cells with camptothecin (screen for TDP1 inhibitors); Potency, µM (highest dose often 46.2 µM), inactives show at the highest dose activity change, negative = growth inhibition, usual class: inhibitors; chicken DT40 Tdp1-/-;hTDP1 cells + 20 nM CPT, ATP luminescence, 48 h; hit rate 12% among 420,000; AID 686979; further: potency means the concentration at half of the fitted maximal effect; nearly all actives have a fitted effect of over 55% in size
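Cell growth measured by CellTiter-Glo luminescence after a minimum 48 h, 37 C compound exposure with 20 nM CPT in Tdp1-knockout DT40 cells stably expressing hTDP1, seeded 400/well; qHTS titration format.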
VP16 counter = inhibits Gal4-VP16 luciferase reporter, ROR gamma counter-screen; AID 2546; Drosophila S2 Gal4-VP16 UAS-luciferase, luminescence, 20 h; Potency, µM (series often up to 53.6 µM), inactives show at the highest dose activity, negative = inhibition, hits mostly inhibitors; hit rate 3.5% among 310,000;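 further: Gal4-VP16 expression switched on by copper sulfate through the metallothionein promoter; potency means the concentration at half of the fitted maximal effect; nearly all actives have a fitted effect of over 50% in size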
IL1B secr inh = blocks inflammasome-driven IL-1 beta release; THP-1 LPS/ATP IL-1B secretion, AlphaLISA, 16 h; stronger effect = lower value; activity change, % at 57.5 µM; hit rate 4.7% among 360,000; AID 743279; in the data active means activity change below about -50%; inconclusive means mostly about -30% to -49%
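Secreted IL-1B measured by AlphaLISA bead assay after 16 h compound exposure of THP-1 cells; compounds (final up to 57.5 uM) added 1 h before LPS (250 ng/mL) and ATP (1.25 mM) stimulation; lower signal means less secretion.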
The depositor's hits bear a star; [ ] = dose if it differs, or a comment. Sampled rows, rich in hits. Any-hit rate of the full collection: about 18%. Unless noted, the call rests on the fitted dose curve; in most records, active means well fitted curve in the direction sought with a large enough effect; inconclusive means small, poorly fitted or top-dose-only effect, or another doubt; inactive means no such curve, though single readings can be large; an effect the other way counts as inactive or inconclusive. Unless noted, on the % scale 0 is the no-effect control and ±100 the full control effect.

COc1ccccc1CNc1nc(Oc2cccc(F)c2)c2sccc2n1 was read as LDHA inh -3, DT40 TDP1 no CPT inconclusive, TDP1 cell CPT inconclusive and IL1B secr inh -22.
`O=C(Nc1cccc(O)c1)c1c(O)c2ccccc2[nH]c1=O` gave LDHA inh -2, DT40 TDP1 no CPT inconclusive, RORgamma inh 6%, TDP1 cell CPT 18µM*, VP16 counter -19% and IL1B secr inh 3.
`CC(C)(C)c1ccc(-c2csc(NC=C(C#N)C#N)n2)cc1` gave LDHA inh -1.
`COCCN1C(=O)/C(=C/c2ccc(OCc3ccc(C(=O)O)cc3)c(OC)c2)SC1=Nc1ccccc1` gave LDHA inh -1, DT40 TDP1 no CPT 21µM*, RORgamma inh inconclusive, TDP1 cell CPT 23µM*, VP16 counter inconclusive and IL1B secr inh -11.
O=C(NCc1ccc2c(c1)OCO2)c1ccc(Br)cc1 was read as LDHA inh -4, DT40 TDP1 no CPT -20%, RORgamma inh 25%, TDP1 cell CPT 0%, VP16 counter 2% and IL1B secr inh -3.
`COC(=O)c1cnc(Nc2nc(C(N)Cc3ccc(OC)cc3)cs2)nc1C(F)(F)F` (stereo unspecified) gave LDHA inh -9, DT40 TDP1 no CPT inconclusive and TDP1 cell CPT inconclusive.
Screening Cc1ccccc1C(=O)NC(=S)N(C)CCc1ccccn1 returned LDHA inh -10, DT40 TDP1 no CPT -2%, RORgamma inh 7.1µM*, TDP1 cell CPT 5%, VP16 counter inconclusive and IL1B secr inh -3.
Screening CCc1nc2c(sc3ncccc32)c(=O)n1CC(=O)Nc1ccc(C(C)C)cc1 returned LDHA inh 7.
Cc1cccc2c1-c1sc(C(=O)N3CCN(c4ccc(F)cc4)CC3)cc1CO2 was read as LDHA inh -9, DT40 TDP1 no CPT 3% and TDP1 cell CPT 3%.
Screening COc1cccc(-c2nn(-c3ccccc3)cc2CO)c1 returned LDHA inh -4, DT40 TDP1 no CPT -15%, RORgamma inh -17%, TDP1 cell CPT -2%, VP16 counter -6% and IL1B secr inh inconclusive.
CC(=O)Nc1ccc(SCC(=O)c2ccc3c(c2)CCC3)cc1 was read as LDHA inh -1.
Screening CCn1c(C)cc(/C=C2/SC(=S)N(CC(=O)O)C2=O)c1C returned LDHA inh -1, DT40 TDP1 no CPT -1%, RORgamma inh inconclusive, TDP1 cell CPT 5%, VP16 counter inconclusive and IL1B secr inh -6.
COc1cc2c(cc1OC)CN(C(=O)c1sc3cccc(F)c3c1C)CC2 was read as LDHA inh 5.
For Cc1nc2cc(NCc3nc4ccccc4n3Cc3ccccc3)ccc2n1C the results were LDHA inh 11, DT40 TDP1 no CPT inconclusive, RORgamma inh -67%, TDP1 cell CPT 23µM*, VP16 counter -24% and IL1B secr inh -83*.
For CC(C)NC(=S)N/N=C/c1cccnc1 the results were LDHA inh -3, DT40 TDP1 no CPT inconclusive, RORgamma inh inconclusive, TDP1 cell CPT inconclusive, VP16 counter -25% and IL1B secr inh -6.
Screening O=[N+]([O-])c1nn(-c2ccc3c(c2)OCCO3)n(O)c1=NCc1ccc(F)cc1 returned LDHA inh 6, DT40 TDP1 no CPT inconclusive, RORgamma inh 23%[10 µM], TDP1 cell CPT inconclusive, VP16 counter -12% and IL1B secr inh -76*.
Screening O=c1oc2ccccc2c(N2CCCC2)c1NS(=O)(=O)c1ccc(Br)s1 returned LDHA inh -14.
Cc1cccc(C)c1OCc1cc(C(=O)NCc2cn(C)nc2C)no1 was read as LDHA inh -1, DT40 TDP1 no CPT inconclusive, RORgamma inh -30%, TDP1 cell CPT 18µM*, VP16 counter 8% and IL1B secr inh 9.
Screening CCOC(=O)Cc1cc(=O)n2[nH]c(C)c(-c3ccccc3)c2n1 returned LDHA inh 3, DT40 TDP1 no CPT inconclusive, RORgamma inh 13µM*, TDP1 cell CPT inconclusive, VP16 counter inconclusive and IL1B secr inh 8.
O=c1cc(O)c2sc(Nc3cccc(C(F)(F)F)c3)nc2[nH]1 was read as LDHA inh 14, DT40 TDP1 no CPT 7.3µM*, RORgamma inh 38%, TDP1 cell CPT 12µM*, VP16 counter 3% and IL1B secr inh -26.
For O=C(c1cccc(S(=O)(=O)N2CCN(c3ccccc3)CC2)c1)N1CCCCCCC1 the results were LDHA inh 2, DT40 TDP1 no CPT 13µM*, TDP1 cell CPT inconclusive and IL1B secr inh -14.
Screening Cc1cccc(Nc2nc(-c3ccc(O)cc3O)cs2)n1 returned LDHA inh 0, DT40 TDP1 no CPT inconclusive, RORgamma inh 4µM*, TDP1 cell CPT 13%, VP16 counter inconclusive and IL1B secr inh -90*.
For Cc1ccc(NC(=O)COC(=O)COc2ccc(C3SCCCS3)cc2)c(Cl)c1 the results were LDHA inh -6.
`O=C(CSc1nnc(-c2ccc(Cl)cc2)n1Cc1ccco1)Nc1ccc2c(c1)OCCO2` gave LDHA inh -4, DT40 TDP1 no CPT inconclusive, RORgamma inh inconclusive, TDP1 cell CPT inconclusive, VP16 counter 1% and IL1B secr inh inconclusive.
CCc1ccccc1NC(=O)Nc1cc(C(=O)NCc2ccccc2OC)ccc1N1CCCC1 was read as LDHA inh -8, DT40 TDP1 no CPT inconclusive and TDP1 cell CPT 15µM*.
CN(CCOc1ccccc1)CC(=O)Nc1ccc(Cl)c(S(=O)(=O)N(C)C)c1 was read as LDHA inh -14, DT40 TDP1 no CPT inconclusive, RORgamma inh -5%, TDP1 cell CPT 8%, VP16 counter -24% and IL1B secr inh -51*.
C[C@@H](CO)NC(=O)c1[nH]cnc1C(=O)Nc1ccc(CNC(=O)OC(C)(C)C)cc1 was read as LDHA inh 4, DT40 TDP1 no CPT 12µM*, TDP1 cell CPT 23µM* and IL1B secr inh -4.
For CC(C)(C)C1CCc2oc3ccc(NS(=O)(=O)c4ccc(C(=O)O)cc4)cc3c2C1 (stereo unspecified) the results were LDHA inh 9, DT40 TDP1 no CPT -10% and TDP1 cell CPT -2%.
For CCOc1ccccc1N1CC(c2nc3ccccc3n2CCCOc2ccccc2OC)CC1=O (stereo unspecified) the results were LDHA inh 1, DT40 TDP1 no CPT -26% and TDP1 cell CPT inconclusive.
`CN(C)c1ccc(NS(=O)(=O)c2cccc(Cl)c2)cc1` gave LDHA inh 9, DT40 TDP1 no CPT 10µM*, RORgamma inh 18%, TDP1 cell CPT -16%, VP16 counter -8% and IL1B secr inh -9.

Screening results (PubChem BioAssay)
